Among the data in PubChem BioAssay (EPA / NIEHS) are AC50 and outcome values, retold here.

Values joined by “and” are separate entries in the source; they are usually repeats but may differ in a detail not shown here. Identical values can stand only once. Results filed as inconclusive are left out. Where a structure was tested more than once in an assay, its records may differ in their call. Active and inactive are the calls of the source. How the source made its calls, unless noted: active means hit-call score of the fitted dose curve at least 0.9, where 1 is the maximum; inactive means score below 0.9.

For one assay, the system named is DIO2 (gene 1734). Description: CCTE_GLTED_hDIO2: CCTE's human Deiodinase 2 (DIO2) Inhibition Assay, Great Lakes Toxicology and Ecology Division (GLTED) Lab (AID 2284050; active means hit-call score of the fitted dose curve at least 0.9, where 1 is the maximum). The method in brief:
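hDIO2 enzyme + test chem, 3 h → free iodide from substrate; step 2: Sandell-Kolthoff (Ce IV reduction by As, iodide-catalysed), spectrophotometric read. Triplicate plates; DMSO = baseline.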
In general, AC50 refers to the midpoint of the concentration-response curve, whichever way the signal moves. For `CC#Cc1cc(C)nc(Nc2ccccc2)n1`, the AC50 was 22.2 µM (active).
Consider `O=C(O)C(F)(F)C(F)(F)C(F)(F)C(F)(F)C(F)(F)C(F)(F)C(F)(F)C(F)(F)C(F)(F)F`, for which the AC50 is 100 µM (active) and 71.6 µM (active).
Regarding `CCCCCCCCCC[N+](C)(C)CCCCCCCCCC`, the AC50 was 62.7 µM (active).

System in a further assay: not listed separately
The experiment in a line: CCTE_Shafer_MEA_dev_spike_duration_mean: CCTE's Neural Network Formation Assay for Mean Spike Duration, Shafer Lab (AID 2284051).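 Further: mean network spike duration pooled as area under curve over DIV 5 to 12 recordings.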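 On AC50: potency for a decrease in mean network spike duration versus DMSO.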 The method in brief:
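With DMSO as baseline, loss of mean network spike duration was scored from extracellular recordings of rat cortical neurons on MEA plates. Exposure spanned plating to DIV 12; the four recording days were collapsed into one AUC value.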
Consider `Clc1ccc(C(c2ccccc2Cl)C(Cl)(Cl)Cl)cc1` (stereo not given), for which the AC50 is 2.76 µM (active).
Take `ClC1=C(Cl)[C@]2(Cl)[C@@H]3[C@@H]4C[C@@H]([C@H]5O[C@@H]45)[C@@H]3[C@@]1(Cl)C2(Cl)Cl`: the AC50 was 23.9 µM (active).
In the case of `ClC1=C(Cl)[C@]2(Cl)[C@@H]3[C@@H](Cl)[C@H]4O[C@H]4[C@@H]3C1(Cl)C2(Cl)Cl`, the AC50 is 25.9 µM (active).
For `C=CC(N)=O`, the call was inactive.
In the case of `CO/C=C(/C(=O)OC)c1ccccc1COc1cccc(C(F)(F)F)n1`, the half-maximal activity concentration (AC50) is 212 nM (active) and 454 nM (active).
For `O=C(O)C(F)(F)C(F)(F)C(F)(F)C(F)(F)C(F)(F)F`, the outcome was inactive.
Regarding `COc1ccc(O)c(C(C)(C)C)c1`, the result was inactive.
Consider `O=S(=O)(O)C(F)(F)C(F)(F)C(F)(F)C(F)(F)F`, for which the concentration at half-maximal activity (AC50) is 50 µM (active) and the compound was called inactive.
Consider `CCOP(=S)(OCC)SCSC(C)(C)C`, for which the AC50 was 13.9 µM (active) and 21.9 µM (active).
With `ClC(Cl)=C(c1ccc(Cl)cc1)c1ccc(Cl)cc1`, the half-maximal activity concentration (AC50) is 3.8 µM (active).

System in the next assay: not listed separately
The experiment in a line: CCTE_Shafer_MEA_dev_network_spike_duration_std: CCTE's Neural Network Formation Assay for Standard Deviation of Network Spike Duration, Shafer Lab (AID 2284052).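 Further: area under curve of spike duration SD across recording days 5 to 12; hits are decreases in network spike duration SD versus DMSO vehicle.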 The method in brief:
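Developing networks of rat cortical neurons were exposed over twelve days in vitro on 48-well MEA plates. Trapezoidal AUC of recordings (DIV 5–12) was analysed for signal loss relative to DMSO vehicle.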
Turning to `Clc1ccc(C(c2ccccc2Cl)C(Cl)(Cl)Cl)cc1` (stereo not given), the result was inactive.
Consider `ClC1=C(Cl)[C@]2(Cl)[C@@H]3[C@@H]4C[C@@H]([C@H]5O[C@@H]45)[C@@H]3[C@@]1(Cl)C2(Cl)Cl`, for which the half-maximal activity concentration (AC50) was 3.38 µM (active).
For `ClC1=C(Cl)[C@]2(Cl)[C@@H]3[C@@H](Cl)[C@H]4O[C@H]4[C@@H]3C1(Cl)C2(Cl)Cl`, the compound was classed as inactive.
On to `C=CC(N)=O`, for which the compound was classed as inactive.
As to `CO/C=C(/C(=O)OC)c1ccccc1COc1cccc(C(F)(F)F)n1`, the AC50 is 246 nM (active) and 245 nM (active).
Regarding `O=C(O)C(F)(F)C(F)(F)C(F)(F)C(F)(F)C(F)(F)F`, the outcome was inactive.
Take `COc1ccc(O)c(C(C)(C)C)c1`: the compound was classed as inactive.
Take `O=S(=O)(O)C(F)(F)C(F)(F)C(F)(F)C(F)(F)F`: the call was inactive.
In the case of `CCOP(=S)(OCC)SCSC(C)(C)C`, the AC50 is 16.2 µM (active) and the call was inactive.

System in a further assay: not listed separately
The experiment in a line: CCTE_Shafer_MEA_dev_per_network_spike_spike_number_mean: CCTE's Neural Network Formation Assay for Mean Number of Spikes in a Network Spike, Shafer Lab (AID 2284053).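 On AC50: fitted as decrease in spikes per network spike relative to DMSO.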 The method in brief: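 First, rat cortical cells (1.5 x 10^5/well) were seeded onto MEA wells; second, dosing began at plating and was refreshed on DIV 5 and 9; finally, network-spike spike counts across DIV 5–12 were summarized as AUC.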
Turning to `Clc1ccc(C(c2ccccc2Cl)C(Cl)(Cl)Cl)cc1` (stereo not given), the AC50 was 0.215 µM (active).
For the compound `ClC1=C(Cl)[C@]2(Cl)[C@@H]3[C@@H]4C[C@@H]([C@H]5O[C@@H]45)[C@@H]3[C@@]1(Cl)C2(Cl)Cl`, the result was inactive.
For `ClC1=C(Cl)[C@]2(Cl)[C@@H]3[C@@H](Cl)[C@H]4O[C@H]4[C@@H]3C1(Cl)C2(Cl)Cl`, the concentration at half-maximal activity (AC50) was 27.1 µM (active).
On to `C=CC(N)=O`, for which the compound was classed as inactive.
Turning to `CO/C=C(/C(=O)OC)c1ccccc1COc1cccc(C(F)(F)F)n1`, the AC50 was 218 nM (active) and 739 nM (active).
Regarding `O=C(O)C(F)(F)C(F)(F)C(F)(F)C(F)(F)C(F)(F)F`, the outcome was inactive.
On to `COc1ccc(O)c(C(C)(C)C)c1`, for which the compound was classed as inactive.
Turning to `O=S(=O)(O)C(F)(F)C(F)(F)C(F)(F)C(F)(F)F`, the AC50 was 14.2 µM (active) and the result was inactive.
`CCOP(=S)(OCC)SCSC(C)(C)C`: the AC50 was 23.4 µM (active) and 17.1 µM (active).
Consider `ClC(Cl)=C(c1ccc(Cl)cc1)c1ccc(Cl)cc1`, for which the AC50 was 3.63 µM (active).

The subject of a further assay is DIO3 (gene 1735). The experiment in a line: CCTE_GLTED_hDIO3: CCTE's human Deiodinase 3 (DIO3) Inhibition Assay, Great Lakes Toxicology and Ecology Division (GLTED) Lab (AID 2284055; active means hit-call score of the fitted dose curve at least 0.9, where 1 is the maximum;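 further: potency is for inhibition seen as loss of released iodide signal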). The method in brief: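 Absorbance from the Sandell-Kolthoff reaction reports iodide released by human DIO3 during a 3-hour incubation with chemical. Inhibition scored as signal loss against DMSO controls.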
For `CC#Cc1cc(C)nc(Nc2ccccc2)n1`, the AC50 is 3.73 µM (active).
Turning to `O=C(O)C(F)(F)C(F)(F)C(F)(F)C(F)(F)C(F)(F)C(F)(F)C(F)(F)C(F)(F)C(F)(F)F`, the AC50 is 89.4 µM (active) and 74.2 µM (active).
As for `CCCCCCCCCC[N+](C)(C)CCCCCCCCCC`, the AC50 is 3.56 µM (active).

System in the next assay: not listed separately
Description: CCTE_Shafer_MEA_acute_AB: CCTE's Alamar Blue Assay for Cytotoxicity in the Neural Acute Assay, Shafer Lab (AID 2284069; active means hit-call score of the fitted dose curve at least 0.9, where 1 is the maximum;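 further: active compounds lower the viability signal compared with DMSO wells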). The method in brief:
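Cytotoxicity endpoint for acute MEA exposures of primary rat cortical neurons on day 13 or 15. Resazurin reduction is read fluorescently at 544/590 nm, with DMSO as the negative-control baseline.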
In the case of `ClC1=C(Cl)[C@]2(Cl)[C@@H]3[C@@H]4C[C@@H]([C@H]5O[C@@H]45)[C@@H]3[C@@]1(Cl)C2(Cl)Cl`, the compound was classed as inactive.
For `COS(=O)(=O)OC`, the call was inactive.
Still for that read-out and setting: next, `ClC1=C(Cl)[C@]2(Cl)[C@@H]3[C@@H](Cl)[C@H]4O[C@H]4[C@@H]3C1(Cl)C2(Cl)Cl`: “inactive”; `CC#Cc1cc(C)nc(Nc2ccccc2)n1`: “inactive”; `CN(C)CCO`: “inactive”.
`CC(c1ccc(O)cc1)(c1ccc(O)cc1)c1ccc(O)cc1`: the call was inactive.
On the same count and under the same terms, next, `C=CC(N)=O`: “inactive”; `CO/C=C(/C(=O)OC)c1ccccc1COc1cccc(C(F)(F)F)n1`: “inactive”.
In the case of `O=C(O)C(F)(F)C(F)(F)C(F)(F)C(F)(F)C(F)(F)F`, the call was inactive.
Turning to `COc1ccc(O)c(C(C)(C)C)c1`, the result was inactive.
With `O=C(NC(=O)c1c(F)cccc1F)Nc1cc(Cl)c(OC(F)(F)C(F)F)c(Cl)c1`, the outcome was inactive.
`CCSC(=O)N(CC)C1CCCCC1`: the compound was classed as inactive.
The same measure, in the same setting: next, `ClC(Cl)=C(c1ccc(Cl)cc1)c1ccc(Cl)cc1`: “inactive”; `CCC(C)(CC)c1cc(NC(=O)c2c(OC)cccc2OC)on1`: “inactive”.
For the compound `CCCCCCCCCC[N+](C)(C)CCCCCCCCCC`, the half-maximal activity concentration (AC50) is 20 µM (active).

System in another assay: not listed separately
Description: CCTE_Shafer_MEA_dev_AB: CCTE's Alamar Blue Assay for Cytotoxicity in the Neural Network Formation Assay, Shafer Lab (AID 2284083; active means hit-call score of the fitted dose curve at least 0.9, where 1 is the maximum;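 further: resazurin reduction fluorescence as viability of cultured neurons; twelve days of exposure from plating with re-dosing on DIV 5 and 9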). The method in brief: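 Cytotoxicity companion to the developmental MEA: primary rat cortical neurons, 12-day exposure starting day 0, compound refreshed DIV 5 and 9; resazurin fluorescence, fitted against DMSO vehicle.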
A general note: The colour change of resazurin is a common sign of viable cells or microbes.
For `Clc1ccc(C(c2ccccc2Cl)C(Cl)(Cl)Cl)cc1` (stereo not given), the AC50 was 6.13 µM (active).
In the case of `ClC1=C(Cl)[C@]2(Cl)[C@@H]3[C@@H]4C[C@@H]([C@H]5O[C@@H]45)[C@@H]3[C@@]1(Cl)C2(Cl)Cl`, the AC50 is 22.4 µM (active).
Regarding `ClC1=C(Cl)[C@]2(Cl)[C@@H]3[C@@H](Cl)[C@H]4O[C@H]4[C@@H]3C1(Cl)C2(Cl)Cl`, the AC50 was 23.9 µM (active).
In the case of `C=CC(N)=O`, the compound was classed as inactive.
For `CO/C=C(/C(=O)OC)c1ccccc1COc1cccc(C(F)(F)F)n1`, the AC50 was 856 nM (active) and 1.12 µM (active).
On to `CCOP(=S)(OCC)SCSC(C)(C)C`, for which the AC50 was 18.7 µM (active) and 82.5 µM (active).
On the same count and under the same terms, next, `ClC(Cl)=C(c1ccc(Cl)cc1)c1ccc(Cl)cc1`: 6.02 µM (active).
